Shn3 3UTR inh = reduction of Shn3 3'UTR firefly luciferase signal, primary screen, Schnurri-3 inhibitor project, cell-based, Clone20 osteoblasts, set 2; Clone20 osteoblast Shn3 3'UTR firefly luciferase, 24 h; inhibition, % at 12.5 µM; 360,000 compounds, 0.52% hits;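 active = mean inhibition of at least 75% with every replicate also reaching 75%; inconclusive = mean inhibition at least 75% but some replicate below; inactive = mean inhibition below 75%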
aSyn UTR inh = MLPCN primary screen, SNCA 5' untranslated region; 300,000 compounds, 0.82% hits; inhibition, % (tested at 7.5 µM); AID 1813, 2009; alpha-synuclein 5'UTR reporter, inhibitor activity; in the data active = inhibition above about 60%; inconclusive = no clear call, values can overlap the other calls;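 note: H4 neuroglioblastoma cells stably carrying SNCA 5'UTR luciferase fusion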
PAX8 reporter = inhibitors of PAX8-driven TPO luciferase reporter, primary screen, RMG-I cells, single concentration. SteadyGlo, 24 h. AID 652154, 2013. 360,000 compounds, 1.2% hits. inhibition, % at 12.6 µM;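 active = mean replicate inhibition at least 60% with every replicate also reaching 60%; inconclusive = only one of the two criteria is met; inactive = mean below 60% and not all replicates reaching 60%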;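 note: luciferase light reporting Pax8 driven TPO promoter activity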
LMP1 NFkB inh = EBV LMP1-driven NF-kappaB luciferase reporter inhibitors, primary screen, cell-based, luminescence, single point | LMP1-induced NF-kappaB luciferase reporter cells | AID 504558, 2011 | 350,000 compounds, 0.69% hits | inhibition, % at 12.5 µM; in the data active = inhibition above about 41%; inconclusive = no clear call, values can overlap the other calls
MITF TRPM1 inh = inhibitors of MITF-dependent TRPM1 promoter reporter, primary screen, cell-based, SK-MEL-5, single point, luciferase; SK-MEL-5 TRPM1 promoter luciferase, 24 h; inhibition, % at 12.5 µM; 330,000 compounds, 0.83% hits; AID 488899, 2010;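 active = mean inhibition across replicates of 60% or more, whatever share of single replicates reaches that level; inconclusive = some that reach 60%, reason not given; inactive = mean inhibition across replicates below 60%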
Of the large screens only hits and unclear results are named; the others gave an inactive call; ! = not confirmed by another sample. Compounds with a hit are over-represented: about 2.1% of the library has one in this group of screens.

COc1cccc(C#Cc2ccc([C@@H]3[C@H](C#N)N(C(=O)c4ccccn4)[C@H]3CO)cc2)c1	PAX8 reporter 98.0 (no result: Shn3 3UTR inh, aSyn UTR inh, LMP1 NFkB inh, MITF TRPM1 inh)
CN(C)c1ccc(NC(N)=S)cc1	none
O=C(O)c1cccc(NS(=O)(=O)c2ccc(NC(=O)c3ccco3)cc2)c1	none
Oc1ccccc1C1=Nc2ncnn2C(c2ccc(F)cc2)C1 (stereo not drawn)	LMP1 NFkB inh 61.8 (no result: PAX8 reporter)
O=C(COc1ccc(F)cc1)Nc1nc(-c2ccccn2)cs1	none
Cc1cc(C)c2nc(SCC(=O)NCCN3C(=O)CSC3=O)cc(C)c2c1	none
O=C(/C=C/c1cccc([N+](=O)[O-])c1)c1cccs1	MITF TRPM1 inh 79.9
Cc1[nH]n(-c2ccccc2)c(=O)c1C(C[N+](=O)[O-])c1ccc(Br)cc1 (stereo not drawn)	MITF TRPM1 inh 82.8 (no result: PAX8 reporter)
CC(C)CC(=NNC(=O)c1ccncc1)c1cc(Cl)ccc1O	Shn3 3UTR inh 85, LMP1 NFkB inh 73 (no result: aSyn UTR inh, PAX8 reporter)
CN1C[C@@H]2[C@@H]3C(=O)N(Cc4ccccc4)C(=O)[C@@H]3[C@](Cc3ccccc3)(C1=O)N2C(=O)c1ccccc1	none (no result: aSyn UTR inh)
COc1cccc(-c2ccc3c(c2)[C@@H]2[C@@H](CCN2S(=O)(=O)c2ccccc2OC)[C@H](CO)N3C)c1	PAX8 reporter 84.2 (no result: Shn3 3UTR inh, aSyn UTR inh, LMP1 NFkB inh, MITF TRPM1 inh)
O=[N+]([O-])c1cc(-c2nnc(Nc3ccccc3)c3ccccc23)ccc1N1CCOCC1	PAX8 reporter inconclusive
COc1cc(C=C2C(=O)C=CC2=O)ccc1O	PAX8 reporter 106 (no result: Shn3 3UTR inh, aSyn UTR inh, LMP1 NFkB inh, MITF TRPM1 inh)
CN(C)CCCn1c2c3ccccc3ccc2c2oc(=O)c3ccccc3c21	MITF TRPM1 inh 80 (no result: aSyn UTR inh)
O=C1CCc2cccc(O)c2N1	Shn3 3UTR inh 94 (no result: aSyn UTR inh)
CCOC(=O)c1sc(/N=C/N(C)C)nc1C	PAX8 reporter 117.0
C=CC[C@H](CC(=O)N(CCO)Cc1ccccc1)C(=O)N[C@@H](COC(=O)[C@@H](CC=C)Cc1ccc(F)cc1)Cc1c[nH]c2ccccc12	PAX8 reporter 69.1 (no result: aSyn UTR inh)
CCNC(=O)N(CC)C[C@H]1N[C@@](Cc2ccccc2)(C(=O)OC)[C@H]2C(=O)N(C)C(=O)[C@@H]12	LMP1 NFkB inh 64.6 (no result: aSyn UTR inh)
NC1=C(Br)C(=O)c2ncccc2C1=O	Shn3 3UTR inh 97, PAX8 reporter 131, LMP1 NFkB inh 70, MITF TRPM1 inh 94 (no result: aSyn UTR inh)
Cc1noc(C)c1NC(=O)Nc1ccc2c(c1)CC(=O)N([C@H](C)CO)C[C@H](C)[C@H](CN(C)C(=O)Nc1ccc3c(c1)OCO3)O2	none (no result: Shn3 3UTR inh, aSyn UTR inh, LMP1 NFkB inh, MITF TRPM1 inh)
O=c1[nH]c2cc(Cl)c(Br)cc2o1	LMP1 NFkB inh 68.4 (no result: aSyn UTR inh)
O=C(CSc1n[nH]c(-c2ccc(Br)cc2)n1)NC1CCCC1	none (no result: aSyn UTR inh)
CCCNC(=O)C1CCN(S(=O)(=O)c2ccc(-c3nn[nH]n3)cc2)CC1	none (no result: PAX8 reporter)
COc1cc2sc(NC(=O)c3ccco3)nc2cc1Cl	none
Cc1cccc(-c2ccc([C@H]3[C@@H](CO)N4CCCCN(S(=O)(=O)c5cccc(C)c5)C[C@@H]34)cc2)c1	PAX8 reporter 95.8 (no result: Shn3 3UTR inh, aSyn UTR inh, LMP1 NFkB inh, MITF TRPM1 inh)
COc1ccc(NC(=O)CSc2ncccc2C(=O)OC(C)C)cc1OC	Shn3 3UTR inh 87 (no result: PAX8 reporter)
C[C@H]1CN([C@@H](C)CO)C(=O)Cc2cc(NS(C)(=O)=O)ccc2O[C@H]1CN(C)C(=O)Nc1ccccc1	none (no result: Shn3 3UTR inh, aSyn UTR inh, LMP1 NFkB inh, MITF TRPM1 inh)
COc1cc(/C=C/C(=O)N2CCCN(C(=O)/C=C/c3cc(OC)c(OC)c(OC)c3)CC2)cc(OC)c1OC	none
COc1ccccc1N(C)S(=O)(=O)c1ccc(C(=O)Nc2ccc(N3CCOCC3)cc2)cc1	none
COc1ccc(N/N=C(\C#N)C(N)=O)cc1	none
CC[C@H](C)[C@H]1CNC(=S)N1CC1CCN(CCCCc2ccccc2)CC1	none (no result: aSyn UTR inh)
COc1ccc(Nc2nnc(SCc3cn4c(C)cccc4n3)s2)cc1	none
CCCC#Cc1ccc([C@@H]2[C@@H](C#N)N(S(=O)(=O)c3cccc(F)c3)[C@H]2CO)cc1	PAX8 reporter 81 (no result: Shn3 3UTR inh, aSyn UTR inh, LMP1 NFkB inh, MITF TRPM1 inh)
COc1ccc(/C=N/n2cnc3c([nH]c4ccc(C)cc43)c2=O)cc1CN1CCCC1	MITF TRPM1 inh 82.5
CCC(C(=O)OCC(=O)C1(O)CCC2C3CCC4=CC(=O)CCC4(C)C3C(O)CC21C)C(C)C (stereo not drawn)	none (no result: aSyn UTR inh)
COc1cc(CCC(C)NCc2ccccc2)ccc1O (stereo not drawn)	none
Cc1cccnc1NC(=S)Nc1ccc(F)cc1F	none

Source: PubChem BioAssay
